Compound activity deposited in PubChem by several laboratories.
PREPL inh: inhibits the human prolyl oligopeptidase-like enzyme | Q4J6C6 | recombinant PREPL, fluorescence polarization activity-based probe | inhibition, % at 5.96 µM | hit rate 0.68% among 320,000 | AID 2751; in the data active = inhibition above about 43%
LYPLA2 counter: LYPLA2 (human) inhibition in PME1 counter-screen. O95372. recombinant LYPLA2, FP-Rh probe fluorescence polarization. inhibition, % at 5.9 µM. hit rate 0.38% among 320,000. AID 2177;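 active = inhibition above the screen-wide mean plus 3 SD, limit set per campaign, cut at about 26% in these data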
Target sequence (O95372 whole entry, looked up): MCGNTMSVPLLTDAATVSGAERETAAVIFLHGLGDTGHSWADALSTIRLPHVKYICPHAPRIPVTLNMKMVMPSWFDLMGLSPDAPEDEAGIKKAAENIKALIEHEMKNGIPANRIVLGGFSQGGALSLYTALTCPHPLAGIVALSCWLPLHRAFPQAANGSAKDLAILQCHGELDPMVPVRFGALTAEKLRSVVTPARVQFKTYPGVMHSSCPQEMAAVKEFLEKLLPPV
MEX-5 binding: C. elegans MEX-5 TCR-2 RNA binding activity | Q9XUB2 | activity score (negative = inhibition of binding), % at 10 µM | MEX-5/FITC-TCR2 RNA binding, fluorescence polarization; stronger effect = lower value | hit rate 0.38% among 300,000;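 active = inhibition past about -25% in most replicates, and total fluorescence under double the plate's negative control median, limit read from the data; inconclusive = replicates evenly split on the limit, or fluorescence at least double controls; inactive = too little inhibition in most replicates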
Fam108B inh: counter-screen for RBBP9 inhibitors: inhibitors of mouse Fam108B. recombinant Fam108B, FP-Rh probe fluorescence polarization. inhibition, % at 9.51 µM. hit rate 0.33% among 300,000. AID 1947;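 active = inhibition above the screen mean inhibition plus 3 SD, computed separately per campaign, cut at about 18% in these data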;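 also: inhibitors lower polarization as less probe binds the enzyme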
PME-1 primary: PME-1 (human) inhibition; recombinant PME-1, FP-Rh probe fluorescence polarization; Q9Y570; hit rate 0.53% among 320,000; inhibition, % at 5.9 µM;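 active = inhibition above the campaign mean of all compounds plus 3 SD, cut at about 26% in these data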;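 also: competitive labeling of PME-1 active site by serine hydrolase directed probe; inhibitors block probe labeling so polarization falls and inhibition rises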
Target sequence (Q9Y570 whole entry, looked up): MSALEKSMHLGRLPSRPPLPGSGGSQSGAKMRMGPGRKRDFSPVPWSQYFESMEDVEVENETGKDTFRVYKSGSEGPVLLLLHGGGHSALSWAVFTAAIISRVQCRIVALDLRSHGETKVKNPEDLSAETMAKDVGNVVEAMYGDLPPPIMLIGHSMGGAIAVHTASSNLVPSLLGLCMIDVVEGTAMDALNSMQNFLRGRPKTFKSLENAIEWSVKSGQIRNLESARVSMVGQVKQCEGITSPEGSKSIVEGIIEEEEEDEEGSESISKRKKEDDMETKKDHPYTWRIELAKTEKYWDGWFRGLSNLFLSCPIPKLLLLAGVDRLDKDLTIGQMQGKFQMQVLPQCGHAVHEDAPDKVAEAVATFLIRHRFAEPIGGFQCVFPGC
LYPLA1 counter: LYPLA1 (human) inhibition in PME1 counter-screen; inhibition, % at 5.9 µM; recombinant LYPLA1, FP-Rh probe fluorescence polarization; O75608; hit rate 0.16% among 320,000; AID 2174;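 active = inhibition above the mean of all tested compounds plus 3 SD, set per campaign, cut at about 14% in these data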;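 also: inhibitors block serine hydrolase probe labeling of LYPLA1 so polarization falls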
LYPLA1 conf: LYPLA1 (human) inhibition, confirmation counter-screen. shares compounds with LYPLA1 counter. recombinant LYPLA1, FP-Rh probe fluorescence polarization. inhibition, % at 5.9 µM. hit rate 69% among 480;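 active = mean inhibition across replicates above the hit cutoff set in the primary screen, cut at about 15% in these data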;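 also: loss of FP-Rh probe labeling of LYPLA1 seen as lower polarization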
Each line names hits and unclear results; the compound was inactive in the other large screens (follow-up assays come after a bar, where shown). Most compounds without a hit are left out; they make up all but 1.6% or so of the library.

O=C(CC1(O)C(=O)Nc2ccccc21)c1cccnc1 (stereo not drawn)	none
N#Cc1ccc(COC(=O)CCc2c[nH]c3ccccc23)cc1	none
OCCC1CN(Cc2cccc(C(F)(F)F)c2)CCN1Cc1ccccc1 (stereo not drawn)	none
CCN(c1cccc(C)c1)S(=O)(=O)c1ccc(-c2ccc(=O)[nH]n2)o1	none
S=c1[nH]nc(-c2cc3c(s2)-c2ccccc2CC3)o1	LYPLA1 counter 17.3 | LYPLA1 conf 20.7
COC(=O)C1CCN(c2c([N+](=O)[O-])cc(C(F)(F)F)cc2[N+](=O)[O-])CC1	LYPLA1 counter 31.8 | LYPLA1 conf 33.5
O=C(CCNc1ccc(Cc2ccncc2)cc1)c1cccc([N+](=O)[O-])c1	LYPLA1 counter 18.3 | LYPLA1 conf 35.6
Cc1cnc(C(=O)OC(C(=O)Nc2cc(C(F)(F)F)ccc2Cl)c2ccccc2)cn1 (stereo not drawn)	LYPLA1 counter 31.5 | LYPLA1 conf inactive
CC(=O)c1ccc(NC(=O)C2Cc3ccccc3CN2C(=O)c2ccccc2)cc1 (stereo not drawn)	none
COc1cccc(C(=O)c2c[nH]c(C(=O)NCCCN(C)C)c2)c1	none
Cn1c(COc2ccc([N+](=O)[O-])cc2)nnc1SCC(N)=O	none (no result: MEX-5 binding)
CCOc1ccc(C2OC34CCCCC3C(C#N)(C#N)C2(C#N)C(=N)O4)cc1OC (stereo not drawn)	MEX-5 binding -29.0, LYPLA1 counter 20.9 | LYPLA1 conf inactive
Cc1cc(SCC(=O)Nc2cccc(S(=O)(=O)NC3=NCCCCC3)c2)nc2ccccc12	LYPLA1 counter 19.1 | LYPLA1 conf 28.9
COc1ccccc1OCC(=O)Nc1cccc(S(=O)(=O)NC2=NCCCCC2)c1	none
Cc1cc2c(cc(C(=O)OC(C(=O)NC3CCCCC3)C(C)C)n2C)o1 (stereo not drawn)	none (no result: MEX-5 binding, Fam108B inh)
O=C1N/C(=C\c2ccsc2)C(=O)N1Cc1ccc(F)cc1	none
Cc1[nH]n(-c2ccccc2)c(=O)c1N=Nc1ccccc1	none
CC1CC(C)CN(S(=O)(=O)c2ccc3c(c2)CC(C)N3C(=O)C2CC2)C1 (stereo not drawn)	LYPLA1 counter 28.7 | LYPLA1 conf 31.1
CC1(C)c2ccccc2N2CC(=O)N[C@@]21/C=C/C=C/c1ccccc1	none
Cc1cc(Nc2ccc(O)cc2)ccc1N	PME-1 primary 35.5, LYPLA1 counter 16.0 (no result: MEX-5 binding, Fam108B inh) | LYPLA1 conf inactive
Cc1cccc(N2CCN(CC(=O)N(C)Cc3ccccc3)CC2C)c1 (stereo not drawn)	none
Nc1ccc(C(=O)N/N=C\c2ccc(OC(=O)c3ccccc3Cl)cc2)cc1	none
CCOC(=O)c1nn(-c2ccccc2)c(-c2ccccc2)c1C(=O)c1ccccc1	LYPLA1 counter 18.3 | LYPLA1 conf inactive
CSCC(=O)N1CCC(CCC(=O)NC2CC2)CC1	none
Cc1ccc(/C(O)=C2\C(=O)C(=O)N(C)C2c2ccc([N+](=O)[O-])cc2)cc1 (stereo not drawn)	none
COC(=O)c1ccc(OCC(=O)NC2CCCCCCC2)cc1	none (no result: LYPLA2 counter, MEX-5 binding, Fam108B inh, PME-1 primary, LYPLA1 counter)
CC1CC(C)CN(S(=O)(=O)c2ccc3c(c2)CC(C)N3C(=O)C2CCC2)C1 (stereo not drawn)	LYPLA1 counter 54.5 | LYPLA1 conf 54.2
Cc1n[nH]c(C)c1N1C(=O)c2cccc3c(N4CCCCCC4)ccc(c23)C1=O	MEX-5 binding -52.5, LYPLA1 counter 19.5 | LYPLA1 conf 18.8
O=C(O)C(=O)/C(=C\c1ccccc1)c1ccc2ccccc2n1	none
O=C(COC(=O)C1CC2C=CC1C2)Nc1cccc(S(=O)(=O)N2CCCCCC2)c1 (stereo not drawn)	LYPLA1 counter 36.7 | LYPLA1 conf 45.6
CCCCc1cc(=O)oc2cc(OCc3nn[nH]n3)c(Cl)cc12	LYPLA1 counter 21.9 | LYPLA1 conf 20.7
O=C(O)c1ccc(/C=N\Nc2ccc(S(=O)(=O)N3CCOCC3)cc2[N+](=O)[O-])cc1	none
Cc1ccn2c(=O)nc(SCC(=O)N3CCC(C)CC3)nc2c1	none
CCOC(=O)c1cc(C)[nH]c(=O)c1C#N	none
COc1cccc(C(=O)Nc2ccc(NC(=O)C3CC3)cn2)c1	none
COc1ccc(N)c2c1C(=O)c1ccccc1C2=O	LYPLA1 counter 20.2 | LYPLA1 conf 14.2
c1ccc(NC2=NCCN2CC2CCC2)cc1	none (no result: MEX-5 binding)
CCN(CC)C(=O)c1csc(Nc2ccc(C)cc2)n1	none
C=CCN1CC(=O)N2Cc3[nH]c4ccccc4c3C[C@H]2C1=O	none
O=C(CCNc1cccc(F)c1)c1cccc([N+](=O)[O-])c1	none
COc1ccc(-c2noc(CN3CCN(c4ccccc4)CC3)n2)cc1	none
O=c1[nH]c(C2CCN(S(=O)(=O)c3ccccc3F)CC2)nc2c1nnn2Cc1ccc2c(c1)OCCO2	none
C=CCOc1ccc(Br)cc1CNC(C)(C)C	LYPLA1 counter 17.5 | LYPLA1 conf inactive
CSC(=NC#N)N1CCN(C(c2ccccc2)c2ccccc2)CC1	LYPLA1 counter 19.6 | LYPLA1 conf 24.1
O=C(CCCCCN1C(=O)c2ccccc2C1=O)Oc1ccc2c3c(c(=O)oc2c1)CCC3	LYPLA1 counter 32.4 | LYPLA1 conf 50.9
CC1CC1C(=O)OCC(=O)N(C)CC(=O)Nc1ccc(F)cc1 (stereo not drawn)	none (no result: LYPLA2 counter, MEX-5 binding, Fam108B inh, PME-1 primary, LYPLA1 counter)
O=C(COC(=O)C1CC2C=CC1C2)Nc1cccc(S(=O)(=O)N2CCCCC2)c1 (stereo not drawn)	LYPLA1 counter 15.9 | LYPLA1 conf 28.4
CC(=O)c1ccc(NC(=O)c2ccc(COc3ccccc3[N+](=O)[O-])o2)cc1	none
CSC(=NC#N)N1CCN(c2ccc([N+](=O)[O-])cc2)CC1	LYPLA1 counter 19.2 | LYPLA1 conf 24.2
CCOC(=O)C1CCCCN1S(=O)(=O)c1ccc2c(c1)CC(C)N2C(=O)C1CCC1 (stereo not drawn)	LYPLA1 counter 15.3 | LYPLA1 conf inactive
COc1ccc(-c2nc(CC(=O)Nc3cccc(S(=O)(=O)NC4=NCCC4)c3)cs2)cc1	LYPLA1 counter 16.2 (no result: MEX-5 binding, Fam108B inh) | LYPLA1 conf inactive
CCOC(=O)c1ccc(N2C(=O)c3n[nH]c(C)c3C2c2ccc(OC)c(OC)c2)cc1 (stereo not drawn)	LYPLA1 counter 29.4 | LYPLA1 conf 42.3
CCC(=Nc1ccc(N)cc1)C1=C(O)C(C(=O)OC)C(C)(C)CC1=O (stereo not drawn)	PME-1 primary 26.5, LYPLA1 counter 20.6 | LYPLA1 conf inactive
CSc1ncccc1C(=O)OCC(=O)Nc1ccc(S(=O)(=O)N2CCCC2)cc1	none
COc1ccc(OC)c2c1C(=O)c1ccccc1C2=O	MEX-5 binding inconclusive, PME-1 primary 27.7, LYPLA1 counter 22.0 | LYPLA1 conf inactive
